CCHF vOTU inh – CCHFV vOTU protease inhibitors, primary screen, biochemical, Pep-AMC substrate, fluorescence | Crimean-Congo hemorrhagic fever virus L polyprotein viral ovarian tumor (vOTU) protease … | inhibition, % at 11.5 µM | hit rate 0.55% among 370,000 | AID 651958, 2012; in the data active means inhibition above about 30%; further: 0% = vehicle wells with enzyme and 100% = no enzyme wells
BoNT A protease – BoNT/A light chain protease inhibitors, primary screen, biochemical, flow cytometry, MLPCN library | multiplex microsphere protease substrate cleavage | inhibition, % at 10 µM | hit rate 0.17% among 360,000; further: plate controls were buffer without enzyme for full effect and enzyme alone for no effect
SARS 3CLpro inh – SARS-CoV 3CLpro protease inhibitors, primary screen, biochemical, quenched FRET; inhibition, % at 6 µM; hit rate 0.14% among 290,000; Replicase polyprotein 1ab (Severe acute respiratory syndrome coronavirus), P0C6X7; recombinant SARS-CoV 3CLpro, quenched FRET peptide cleavage; in the data active means inhibition above about 12%
Anthrax LF inh2 – Bacillus anthracis LF protease inhibitors, primary screen, biochemical, multiplex microsphere, MLPCN library; multiplex microsphere protease cleavage assay; Lethal factor (Bacillus anthracis), P15917; inhibition, % at 10 µM; hit rate 0.12% among 360,000; AID 588501, 2011; further: plate controls were buffer without enzyme for full effect and enzyme alone for no effect
Target sequence (P15917 whole entry, looked up): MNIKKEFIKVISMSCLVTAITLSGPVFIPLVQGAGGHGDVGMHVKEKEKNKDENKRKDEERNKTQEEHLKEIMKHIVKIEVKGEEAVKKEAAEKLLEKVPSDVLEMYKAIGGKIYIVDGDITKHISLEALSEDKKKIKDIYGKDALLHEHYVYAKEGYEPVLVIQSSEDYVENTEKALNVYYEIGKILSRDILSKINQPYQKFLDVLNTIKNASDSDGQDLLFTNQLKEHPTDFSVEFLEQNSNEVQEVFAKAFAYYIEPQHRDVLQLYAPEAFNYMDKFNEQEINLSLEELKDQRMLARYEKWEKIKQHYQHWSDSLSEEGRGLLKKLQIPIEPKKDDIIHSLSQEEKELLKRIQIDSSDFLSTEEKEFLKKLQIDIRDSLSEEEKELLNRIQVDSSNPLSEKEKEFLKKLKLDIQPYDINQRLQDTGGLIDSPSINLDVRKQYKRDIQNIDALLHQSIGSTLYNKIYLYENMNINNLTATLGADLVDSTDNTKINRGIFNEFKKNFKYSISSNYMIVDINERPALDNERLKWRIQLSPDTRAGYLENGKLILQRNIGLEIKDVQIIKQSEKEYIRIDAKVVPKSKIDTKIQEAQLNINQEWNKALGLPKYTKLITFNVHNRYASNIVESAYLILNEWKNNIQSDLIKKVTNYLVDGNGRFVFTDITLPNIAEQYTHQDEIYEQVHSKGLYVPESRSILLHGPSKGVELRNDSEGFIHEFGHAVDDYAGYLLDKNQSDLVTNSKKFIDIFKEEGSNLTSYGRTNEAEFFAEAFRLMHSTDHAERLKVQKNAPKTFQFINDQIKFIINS
BoNT F protease – BoNT/F light chain protease inhibitors, primary screen, biochemical, flow cytometry, MLPCN library; Botulinum neurotoxin type F light chain protease (Clostridium botulinum); Multiplex microsphere protease cleavage assay; inhibition, % at 10 µM; hit rate 0.22% among 360,000; AID 588497, 2011; in the data active means inhibition above about 35%, passing the limit was not always enough; inconclusive means no clear call, values can overlap the other calls; further: plate controls were buffer without enzyme for full effect and enzyme alone for no effect
Autofluor counter – compound fluorescence in toxin protease inhibitor counterscreen; fluorescence intensity (test concentration not listed); hit rate 3.1% among 360,000; compound autofluorescence counterscreen, microsphere flow cytometry; stronger effect = higher value; in the data active means fluorescence intensity above about 16000; inconclusive means no clear call, values can overlap the other calls
The depositor's hits bear a star; ? = inconclusive; . = not tested or not shown. Sampled rows, rich in hits. Any-hit rate of the full collection: about 3.9%. Unless noted, no stated cut-off is given here; in the data, active means inhibition above about 30%; inconclusive means no clear call, values can overlap the other calls; inactive means below that.

SMILES	CCHF vOTU inh	BoNT A protease	SARS 3CLpro inh	Anthrax LF inh2	BoNT F protease	Autofluor counter
O=C(CN(C(=O)OCC1c2ccccc2-c2ccccc21)[C@@H](Cc1ccccc1)C(=O)O)OCc1ccc(C(=O)NCc2ccccc2)cc1	24	.	.	.	.	.
CCC(=O)N1CCc2cc(S(=O)(=O)NCCC(=O)N3CC=C(c4ccccc4)CC3)ccc21	-5	-2	2	-1	-4	22498*
Cc1cc(=O)oc2cc(OCC3CC(c4ccc(Cl)cc4)=NO3)ccc12 (stereo unspecified)	-14	0	2	-1	0	22029*
CCc1ccc(CN(C)C(=O)c2cc(COc3cncc(Cl)c3)on2)cc1	6	0	.	-1	-5	3925
CCOc1ccc(NC(=O)CN(C2CCCCC2)S(C)(=O)=O)cc1	-7	?	2	-9	0	22520*
COC(=O)[C@]12C[C@H](CC(=O)NCCCCc3ccccc3)C(=O)N(Cc3ccc(Cl)cc3Cl)C1=C[C@H](C(C)C)O[C@@H]2C1CC1	18	.	.	.	.	.
O=c1nc2sc3ccccc3n2c(=O)n1-c1cccc(Cl)c1	.	0	1	0	-9	2344
C[C@H](O)[C@@H]1CN2CCc3c([nH]c4c(-c5ccc6c(c5)OCO6)cccc34)[C@@H]2C[C@@H]1N(C)C(=O)Nc1ccccc1	0	.	.	.	.	.
COc1ccccc1C(=O)N1CCCC(c2nc(-c3cccs3)no2)C1 (stereo unspecified)	0	.	.	.	.	.
O=S1(=O)c2c(cccc2N2CC[C@@H](O)C2)OCCCN1C1CC1	0	.	.	.	.	.
Cc1nnc2nc(N)[nH]n2c1=O	3	.	.	.	.	.
O=C(/C=N/O)Nc1ccccc1C(=O)O	3	1	-2	-1	4	22836*
COC(=O)c1cc(-c2ccccc2)c(=O)n2c1CCC2	-4	.	.	.	.	.
COc1ccc(-c2ccc3c(n2)CCCN3S(=O)(=O)c2ccccc2)cc1	-7	.	.	.	.	.
Cc1ccc(C(=O)NC(C)c2ccccc2)o1 (stereo unspecified)	3	2	-4	-5	3	22061*
COc1ccc(NC(C)=O)cc1NC(=O)CSc1nnc(-c2ccc(F)cc2)n1N	-4	0	3	-3	-2	20810*
COc1ccc(S(=O)(=O)NCCOc2ccccc2)cc1C	-3	0	-4	-9	6	3363
Cc1cccc(Nc2nc(C)cc(C)c2C#N)c1	0	-1	1	-7	?	4028
Cc1ccc(CSc2nnc(-c3n[nH]c4c3CCC4)n2N)cc1	-4	.	.	.	.	.
O=C(/C=C/c1ccco1)NC(=S)Nc1ccccc1N1CCOCC1	9	0	3	1	0	23214*
CN(C)S(=O)(=O)c1cccc(C(=O)NCCNC(=O)c2cccc(S(=O)(=O)N(C)C)c2)c1	10	-4	-6	8	?	4081
O=C(CN1C(=O)c2cccc3cccc1c23)NCc1ccc2c(c1)OCO2	-3	?	1	-1	-2	23642*
COc1ccc(Oc2nc3ccccc3n3cccc23)cc1	3	0	4	2	-1	2649
C(=C\CSc1nnnn1-c1ccccc1)/CSc1nnnn1-c1ccccc1	15	1	3	-3	3	20060*
CC1CCCCN1C(=O)c1ccc(C(=O)N2CCCCC2C)cc1 (stereo unspecified)	-2	3	-2	0	4	21133*
SMILES	CCHF vOTU inh	BoNT A protease	SARS 3CLpro inh	Anthrax LF inh2	BoNT F protease	Autofluor counter
CC(C)(C)NC(=O)c1ccnc(C(C)(C)C)c1	-1	18	-7	-19	20	17617*
Cc1ccc2nc(/C(C#N)=C\c3ccc(N4CCOCC4)o3)[nH]c2c1	1	-4	0	-2	110*	13254
O=C(NC1CCCCN(Cc2ccc(Cl)cc2)C1=O)c1ccc(-c2ccccc2)cc1 (stereo unspecified)	6	.	.	.	.	.
CN1C(=O)NC(c2ccccc2)C2=C1CN(CCc1ccccc1)C2=O (stereo unspecified)	-11	?	2	0	-2	20821*
CC(C)[C@H](NC(=O)Nc1ccc2c(c1)OCCO2)C(=O)O	1	-1	1	-2	1	20779*
CC(C)NC(=O)c1sc2nc3c(c(-c4cccs4)c2c1N)CN(C)CC3	17	1	-4	-3	-14	2421
Fc1ccc(N2CCN(c3ccc4c(C(F)(F)F)cc(C(F)(F)F)nc4n3)CC2)cc1	0	4	-1	-4	4	21176*
Cc1ccsc1-c1ccnc(-n2cccc2)n1	-3	-1	6	-2	-2	16296*
Cc1ccc(SCc2nc3ccccc3[nH]2)cc1	-3	4	3	3	3	20672*
O=C(CN1CCOCC1)NCc1ccccc1	.	0	-10	-4	2	7755
N=c1c2c(-c3ccccc3)c(-c3ccccc3)n(Cc3ccccc3)c2ncn1C1CCOCC1	5	.	.	.	.	.
NC(=O)NC(=O)CSc1nc(C2CCCCC2)n(-c2ccccc2)n1	9	0	0	0	4	2442
CCOC(=O)C1CCN(Cc2cnc(Oc3ccc(N)cc3)s2)CC1	0	3	-1	-3	3	21292*
COc1cc(/C=N/NC(=O)c2ccc3c(c2)OCO3)ccc1O	17	-4	1	-4	?	?
O=C(CCCN1C(=O)c2ccccc2C1=O)Nc1ccc(S(=O)(=O)N2CCOCC2)cc1	-3	?	0	-5	-7	24200*
Cc1ccc(C(=O)NNC(=O)c2cc(OCC(F)(F)F)ccc2OCC(F)(F)F)cc1	12	?	1	-2	-9	21489*
O=C(Cc1ccccc1)N/N=C/c1cc(Br)c(Br)o1	5	?	4	2	-4	16918*
CCOc1ccc(S(=O)(=O)Nc2ccccc2C(=O)Nc2ccccc2N2CCOCC2)cc1	-6	-1	3	1	-4	10906
COc1ccccc1OCC(=O)Nc1nnc(C2CCCC2)s1	0	0	2	2	5	5296
CCCCN(CCCC)CC1OCc2ccccc2CO1	-2	-1	3	2	-1	20889*
